The results in this text go back to PubChem BioAssay AID1211 (NMMLSC, 2008).

The source made the active and inactive calls. No rule for the calls is given here.

For this test, the target named is Estrogen receptor (Homo sapiens) (UniProt P03372). Nature of the test: displacement of fluorescent estrogen from ERalpha – cell-based, Cos7 ERalpha-GFP, flow cytometry, primary screen (AID 1211).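 Also: 0% = DMSO vehicle wells and 100% = no E2-Alexa633 signal left.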 The settings on record: fluorescent ligand competition, stronger effect = higher value.
Sequence of Estrogen receptor (Homo sapiens) (P03372 whole entry, looked up): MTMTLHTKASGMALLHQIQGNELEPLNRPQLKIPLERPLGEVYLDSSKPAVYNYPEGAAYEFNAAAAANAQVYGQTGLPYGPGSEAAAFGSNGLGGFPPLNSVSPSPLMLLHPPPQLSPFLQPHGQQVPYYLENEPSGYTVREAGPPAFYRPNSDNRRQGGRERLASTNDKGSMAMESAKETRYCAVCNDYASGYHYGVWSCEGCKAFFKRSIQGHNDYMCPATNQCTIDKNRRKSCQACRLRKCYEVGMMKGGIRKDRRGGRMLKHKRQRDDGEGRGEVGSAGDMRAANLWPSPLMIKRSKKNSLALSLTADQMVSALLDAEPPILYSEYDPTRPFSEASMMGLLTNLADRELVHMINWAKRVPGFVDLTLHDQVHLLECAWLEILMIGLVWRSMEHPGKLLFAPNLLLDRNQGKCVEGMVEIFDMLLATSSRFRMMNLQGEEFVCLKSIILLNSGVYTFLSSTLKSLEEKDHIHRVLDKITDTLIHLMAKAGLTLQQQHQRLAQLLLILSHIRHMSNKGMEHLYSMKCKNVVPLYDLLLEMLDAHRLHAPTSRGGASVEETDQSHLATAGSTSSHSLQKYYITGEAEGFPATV

In the case of `COC(=O)c1ccc(CC(=O)c2c(C)cc(O)cc2O)o1`, the inhibition of ligand binding (at 10 µM) was 34% (inactive) and the inhibition of ligand binding (binding inhibition, at 0.1 µM) amounted to 43%.

On to `O=C(CCCn1c(=S)[nH]c2cc3c(cc2c1=O)OCO3)N1CCN(c2ccc(Cl)cc2)CC1`, for which the inhibition of ligand binding was 30% (inactive) (at 10 µM) and 27% (binding inhibition, at 0.1 µM).

On to `CCOC(=O)C1CCCN(C(=O)c2cc3ncc(Br)cn3n2)C1` (stereo not drawn), for which the inhibition of ligand binding was 3% (inactive) (at 10 µM) and 41% (binding inhibition, at 0.1 µM).

Consider `O=C1Nc2ccccc2SC(c2ccccc2)C1O` (stereo not drawn), for which the inhibition of ligand binding runs as follows: (at 10 µM) 26% (inactive); (binding inhibition, at 0.1 µM) 46%.

As for `NS(=O)(=O)c1ccc2c(c1)C1C=CCC1C(C1CC=CCC1)N2` (stereo not drawn), the inhibition of ligand binding (at 10 µM) is 69% (active) and the inhibition of ligand binding (binding inhibition, at 0.1 µM) came to 17%.

`CCN(CC)CCCNC(=O)c1nn(-c2ccccc2OC)c(=O)c2ccccc12`: the inhibition of ligand binding (at 10 µM) was 39% (inactive) and the inhibition of ligand binding (binding inhibition, at 0.1 µM) came out at 62%.

Turning to `Cc1c(N=Cc2ccc(O)c(Br)c2)cccc1[N+](=O)[O-]`, the inhibition of ligand binding by setting is: (at 10 µM) 0% (inactive); (binding inhibition, at 0.1 µM) 23%.

Take `CCc1ccc2nc(NC(=O)c3ccc4c(=O)[nH]c(CN5CCOCC5)nc4c3)sc2c1`: the inhibition of ligand binding is 32% (inactive) (at 10 µM) and 9% (binding inhibition, at 0.1 µM).

Take `CCCCCc1nnc(NC(=O)Cc2cccs2)s1`: the inhibition of ligand binding was 26% (inactive) (at 10 µM) and 8% (binding inhibition, at 0.1 µM).

With `CNc1nnc(-c2cc3cc(Cl)ccc3oc2=O)s1`, the inhibition of ligand binding is 29% (inactive) (at 10 µM) and 58% (binding inhibition, at 0.1 µM).

Consider `Cc1ccc(-n2c(SCC(=O)NNC(=S)Nc3ccccc3)nc3ccccc3c2=O)cc1`, for which the inhibition of ligand binding by setting is: (at 10 µM) 37% (inactive); (binding inhibition, at 0.1 µM) 44%.

As to `O=C1NCCCC2c3cc(O)c4ccccc4c3OC12N1CCCCC1` (stereo not drawn), the inhibition of ligand binding is 25% (inactive) (at 10 µM) and 23% (binding inhibition, at 0.1 µM).

In the case of `COC(=O)c1ccc2c(=O)n(CCCCCC(=O)NCc3ccc4c(c3)OCO4)c(=O)[nH]c2c1`, the inhibition of ligand binding (at 10 µM) is 19% (inactive) and the inhibition of ligand binding (binding inhibition, at 0.1 µM) was 18%.

As to `CCc1nc(N)nc(N)c1-c1ccc(Cl)cc1`, the inhibition of ligand binding (at 10 µM) was 26% (inactive) and the inhibition of ligand binding (binding inhibition, at 0.1 µM) came out at 25%.

For the compound `O=C(NC1CCN(C(=O)N2c3ccccc3Sc3ccccc32)CC1)c1ccccc1Cl`, the inhibition of ligand binding by setting is: (at 10 µM) 36% (inactive); (binding inhibition, at 0.1 µM) 37%.

In the case of `O=C(Cc1ccccc1)Nc1ccc2oc(-c3cccnc3)nc2c1`, the inhibition of ligand binding by setting is: (at 10 µM) 32% (inactive); (binding inhibition, at 0.1 µM) 44%.

Turning to `COc1cc(-c2nc3ccc4ccccc4c3c3c2CCC3)cc(OC)c1O`, the inhibition of ligand binding reads like this: (at 10 µM) 0% (inactive); (binding inhibition, at 0.1 µM) 30%.

On to `CC(Cc1ccc(O)c(O)c1)C(C)Cc1ccc(O)c(O)c1` (stereo not drawn), for which the inhibition of ligand binding by setting is: (at 10 µM) 47% (inactive); (binding inhibition, at 0.1 µM) 3%.

On to `COc1ccc2c(c1)[nH]c1c(=O)n(N)cnc12`, for which the inhibition of ligand binding (at 10 µM) is 55% (inactive) and the inhibition of ligand binding (binding inhibition, at 0.1 µM) turned out to be 20%.

`Cc1ccc2[nH]c(=O)c(C3C(C#N)=C(N)Oc4c3ccc3cccnc43)cc2c1` (stereo not drawn): the inhibition of ligand binding was 27% (inactive) (at 10 µM) and 26% (binding inhibition, at 0.1 µM).

`COc1ccc2[nH]c3c(c2c1)CCn1c-3nc2ccccc2c1=O`: the inhibition of ligand binding is 25% (inactive) (at 10 µM) and 36% (binding inhibition, at 0.1 µM).

As for `Cc1nn2cc(-c3ccc(N)cc3)nc2s1`, the inhibition of ligand binding is, setting by setting: (at 10 µM) 28% (inactive); (binding inhibition, at 0.1 µM) 53%.

For the compound `Oc1ccccc1-c1nnc(SCCN2CCOCC2)n1Cc1ccccc1`, the inhibition of ligand binding reads like this: (at 10 µM) 32% (inactive); (binding inhibition, at 0.1 µM) 44%.

For `CCCc1cc(-n2ccnc2)n2c(nc3ccccc32)c1C#N`, the inhibition of ligand binding is 14% (inactive) (at 10 µM) and 50% (binding inhibition, at 0.1 µM).

Turning to `COc1ccccc1-c1nnc2sc(-c3cnccn3)nn12`, the inhibition of ligand binding is 52% (inactive) (at 10 µM) and 3% (binding inhibition, at 0.1 µM).

`Cc1cc(C)cc(OCC(=O)Nc2ccc(N3CCCC3)cc2)c1`: the inhibition of ligand binding is, setting by setting: (at 10 µM) 80% (active); (binding inhibition, at 0.1 µM) 17%.

With `Nc1ccc2nc(-c3ccc(Cl)cc3)[nH]c2c1`, the inhibition of ligand binding runs as follows: (at 10 µM) 41% (inactive); (binding inhibition, at 0.1 µM) 30%.

Regarding `CCOc1cccc2cc(-c3cn4cc(C)ccc4n3)c(=O)oc12`, the inhibition of ligand binding reads like this: (at 10 µM) 52% (inactive); (binding inhibition, at 0.1 µM) 29%.

Turning to `CC(=O)Nc1ccc2[nH]c(C)cc(=O)c2c1`, the inhibition of ligand binding (at 10 µM) was 27% (inactive) and the inhibition of ligand binding (binding inhibition, at 0.1 µM) was determined as 19%.

As to `COc1cc(C(Nc2ccccn2)c2ccc3ccc(C)nc3c2O)cc(OC)c1O` (stereo not drawn), the inhibition of ligand binding is 54% (inactive) (at 10 µM) and 16% (binding inhibition, at 0.1 µM).

Regarding `Cc1ccnc(NS(=O)(=O)c2ccc(NC(=O)Cc3cccs3)cc2)n1`, the inhibition of ligand binding was 31% (inactive) (at 10 µM) and 63% (binding inhibition, at 0.1 µM).

Take `O=c1cc(-c2ccc(O)c(O)c2)oc2c(C3O[C@H](CO)[C@@H](O)[C@H](O)[C@H]3O)c(O)cc(O)c12` (stereo partly drawn): the inhibition of ligand binding was 28% (inactive) (at 10 µM) and 27% (binding inhibition, at 0.1 µM).

Turning to `Cc1ccc(Cn2c(NC(=O)c3ccco3)nc3ccccc32)cc1`, the inhibition of ligand binding is, setting by setting: (at 10 µM) 29% (inactive); (binding inhibition, at 0.1 µM) 11%.

With `CCCCn1c(NC(=O)CC)c(C#N)c2nc3ccccc3nc21`, the inhibition of ligand binding was 35% (inactive) (at 10 µM) and 40% (binding inhibition, at 0.1 µM).

Regarding `CN1C(=O)CSc2ccc(NC(=O)N3CCC(N4CCCCC4)CC3)cc21`, the inhibition of ligand binding was 57% (inactive) (at 10 µM) and 1% (binding inhibition, at 0.1 µM).

For `C=CCn1c(=O)c(C#N)cc2c(=O)n3ccccc3nc21`, the inhibition of ligand binding runs as follows: (at 10 µM) 38% (inactive); (binding inhibition, at 0.1 µM) 42%.

On to `CCCC1=NN2C(=N)/C(=C\c3ccc(SCc4ccco4)o3)C(=O)N=C2S1`, for which the inhibition of ligand binding reads like this: (at 10 µM) 14% (inactive); (binding inhibition, at 0.1 µM) 26%.

On to `COC(=O)c1cc(-c2c(C)oc3cc(O)ccc3c2=O)c(C)o1`, for which the inhibition of ligand binding reads like this: (at 10 µM) 32% (inactive); (binding inhibition, at 0.1 µM) 50%.

Regarding `CC(=O)Nc1ccc(OC(=O)CC2SC(=O)NC2=O)cc1` (stereo not drawn), the inhibition of ligand binding reads like this: (at 10 µM) 51% (inactive); (binding inhibition, at 0.1 µM) 60%.

On to `C=CCn1c(COc2cccc(C)c2)nnc1SCC(=O)NC(=O)NCc1ccco1`, for which the inhibition of ligand binding runs as follows: (at 10 µM) 9% (inactive); (binding inhibition, at 0.1 µM) 31%.

`Cc1nnc(NC(=O)CSc2nc3c(c(=O)n2CCc2ccccc2)SC(C)C3)s1` (stereo not drawn): the inhibition of ligand binding (at 10 µM) was 23% (inactive) and the inhibition of ligand binding (binding inhibition, at 0.1 µM) amounted to 61%.

Regarding `COc1ccc(-c2nn(-c3ccccc3)cc2/C=C2/SC(=S)N(Cc3ccco3)C2=O)c(C)c1`, the inhibition of ligand binding was 21% (active) (at 10 µM) and 67% (binding inhibition, at 0.1 µM).

For `Cc1ccc2occ(C3NC(C(=O)O)CS3)c(=O)c2c1` (stereo not drawn), the inhibition of ligand binding (at 10 µM) was 39% (inactive) and the inhibition of ligand binding (binding inhibition, at 0.1 µM) was 27%.

As for `Cc1ccc(C(=O)N/N=C/c2ccc([N+](=O)[O-])s2)cc1`, the inhibition of ligand binding runs as follows: (at 10 µM) 40% (active); (binding inhibition, at 0.1 µM) 73%.
